PMC6212790, “How bacterial xenogeneic silencer rok distinguishes foreign from self DNA in its resident genome”
Over roughly 33,000 sequences, “e-score” has its median near -0.038; the highest 2% begin near 0.33. The sample holds the highest values, similar sequences and a random draw of the others, so the mix is not that of the screen.

These sequences were tested against T1, GST-Rok-C97-191 (Bacillus subtilis subsp. subtilis str. …, UniProt O34857 97-191) (assay: protein binding microarray; Rok is a gene silencer of Bacillus subtilis; high values mean tight binding). Conditions: protein: recombinant; tags: GST (pTH5325, pDEST15-Magic modified); dsDNA, one strand shown.
T1 sequence: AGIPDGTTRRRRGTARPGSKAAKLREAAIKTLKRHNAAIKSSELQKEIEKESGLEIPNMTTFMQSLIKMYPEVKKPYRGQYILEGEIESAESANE
Procedure, shortened: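 Every oligonucleotide joins a 25-mer constant primer to a 35-mer variable part drawn from a de Bruijn sequence of order 10, so each non-palindromic 8-mer appears at least 32 times and each palindromic 8-mer 16 times. The preference for every 8-mer is reported as a unitless, rank-based enrichment score (E-score). This score spans 0.5 for the most favored 8-mer to −0.5 for the most disfavored.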
TGGGACAA gave a binding signal of -0.0222 E-score.
AATGTAGA was tested, and the binding signal was 0.359 E-score.
Work on GATTACTA yielded a binding signal of 0.354 E-score.
In the case of AGAGCTAA, the binding signal is reported as 0.148 E-score.
In the case of CGTAGTAG, the binding signal is reported as 0.223 E-score.
In the case of CTTATATC, the binding signal is reported as 0.117 E-score.
CTGACATA showed a binding signal of -0.188 E-score.
In the case of ATTTAGGG, the binding signal is reported as -0.024 E-score.
For GACAAATA, the binding signal was 0.111 E-score.
For AGCACGGA, the binding signal was 0.0231 E-score.
In the case of CGTCCACC, the binding signal is reported as -0.198 E-score.
AATATAGA gave a binding signal of 0.309 E-score.
Sequence CTCTCGCA has a binding signal of -0.118 E-score.
Sequence CAGGAGCA has a binding signal of -0.151 E-score.
For CCCATTTC, the binding signal was 0.0795 E-score.
Sequence GTACATAA has a binding signal of 0.328 E-score.
With AACTAGTC the binding signal was 0.0892 E-score.
CTGTCTCA was tested, and the binding signal was -0.118 E-score.
AACGAGAG showed a binding signal of -0.0985 E-score.
Work on CGAAGGAG yielded a binding signal of -0.0169 E-score.
GGTAGTAA was tested, and the binding signal was 0.396 E-score.
With ACTAGAAT the binding signal was 0.349 E-score.
Sequence AAATCCCA has a binding signal of 0.123 E-score.
Sequence AGTAGAAA has a binding signal of 0.448 E-score.
For CTAAGTTA, the binding signal was 0.291 E-score.
CGACTCTA showed a binding signal of -0.0898 E-score.
GCACTACC showed a binding signal of 0.0373 E-score.
In the case of CCTACCAC, the binding signal is reported as 0.251 E-score.
CTACTATA showed a binding signal of 0.371 E-score.
ACTAATGC was tested, and the binding signal was 0.262 E-score.
ATTTTATG was tested, and the binding signal was 0.229 E-score.
CGTAGTTA gave a binding signal of 0.199 E-score.
Work on ATATAGCG yielded a binding signal of 0.349 E-score.
Sequence AAGCTGAT has a binding signal of -0.0275 E-score.
For ATACTACC, the binding signal was 0.379 E-score.
For CGTCAACC, the binding signal was -0.182 E-score.
CTCTACTA gave a binding signal of 0.2 E-score.
With AAGTTTCC the binding signal was 0.148 E-score.
In the case of AGGTCCCG, the binding signal is reported as -0.133 E-score.
Work on ATCAACTG yielded a binding signal of 0.0687 E-score.
GCTACATA showed a binding signal of 0.315 E-score.
For AATCGTCG, the binding signal was -0.0319 E-score.
AATATTCC gave a binding signal of 0.106 E-score.
ACAACGAG showed a binding signal of -0.0859 E-score.
Work on ATACTGAA yielded a binding signal of 0.0579 E-score.
In the case of AACTAGGG, the binding signal is reported as -0.0014 E-score.
In the case of GGTCGACA, the binding signal is reported as -0.101 E-score.
With AACTACCT the binding signal was 0.412 E-score.
CATTACTA gave a binding signal of 0.32 E-score.
In the case of TATTTCCA, the binding signal is reported as 0.228 E-score.
In the case of AGTCGTAC, the binding signal is reported as 0.108 E-score.
In the case of CGCATGAC, the binding signal is reported as -0.0389 E-score.
CAGTGGTA was tested, and the binding signal was 0.232 E-score.
For ATAGATAC, the binding signal was 0.357 E-score.
CACCTAAA gave a binding signal of 0.0109 E-score.
Work on CTTTGCGC yielded a binding signal of -0.101 E-score.
CGTCATAC showed a binding signal of 0.0184 E-score.
GAGTTATA was tested, and the binding signal was 0.213 E-score.
Work on GGAATGCA yielded a binding signal of -0.0343 E-score.
With CGACCAGC the binding signal was -0.129 E-score.
GAGATATA gave a binding signal of 0.301 E-score.
Work on GTACCATA yielded a binding signal of 0.362 E-score.
Sequence CGGTAGTC has a binding signal of 0.174 E-score.
Sequence ACTTTCGC has a binding signal of 0.0461 E-score.
AAAATCTG showed a binding signal of 0.00361 E-score.
AGGAGGGA showed a binding signal of -0.173 E-score.
With ATATAAAC the binding signal was 0.33 E-score.
In the case of GTATAGAA, the binding signal is reported as 0.278 E-score.
With AATATCGT the binding signal was 0.204 E-score.
AGCGTTCC was tested, and the binding signal was -0.026 E-score.
With TAAATCTA the binding signal was 0.364 E-score.
In the case of GAGAGCTC, the binding signal is reported as -0.123 E-score.
ATGTACAG showed a binding signal of 0.317 E-score.
Work on ATATCTAA yielded a binding signal of 0.351 E-score.
With AATTGGTA the binding signal was 0.331 E-score.
In the case of CAAAGTAG, the binding signal is reported as 0.194 E-score.
CTACTGTA showed a binding signal of 0.384 E-score.
AGTAAAGA gave a binding signal of 0.0717 E-score.
ACGTAGAT showed a binding signal of 0.219 E-score.
Sequence CTTTTTGC has a binding signal of -0.0956 E-score.
In the case of TCACTAAA, the binding signal is reported as 0.164 E-score.
AGCCAATA showed a binding signal of -0.0503 E-score.
For AACGTGGC, the binding signal was -0.0901 E-score.
Sequence CAAGGATG has a binding signal of -0.044 E-score.
For CACTACTA, the binding signal was 0.344 E-score.
For AATACTGT, the binding signal was 0.083 E-score.
GAAATGTC was tested, and the binding signal was 0.165 E-score.
CGAAAATA gave a binding signal of 0.204 E-score.
In the case of TAAATAAA, the binding signal is reported as 0.162 E-score.
AAACTTCA gave a binding signal of 0.0505 E-score.
Sequence CGTGCACC has a binding signal of -0.199 E-score.
CGTAATTA was tested, and the binding signal was 0.318 E-score.
ACTCTTTA gave a binding signal of 0.0447 E-score.
CTGGCGAC showed a binding signal of -0.196 E-score.
In the case of ATAGGTTA, the binding signal is reported as 0.162 E-score.
AGGTATAC showed a binding signal of 0.19 E-score.
Sequence AATAGATT has a binding signal of 0.352 E-score.
With AAGTAAAT the binding signal was 0.359 E-score.
CTGAGTCA showed a binding signal of -0.156 E-score.
ATAGTAGG gave a binding signal of 0.329 E-score.
In the case of GCCGAATA, the binding signal is reported as 0.0948 E-score.
For TCTAATAA, the binding signal was 0.105 E-score.
With ATATTTGC the binding signal was 0.295 E-score.
AAATTTTA gave a binding signal of 0.374 E-score.
AGTTTGTA showed a binding signal of 0.367 E-score.
ATTCTATA showed a binding signal of 0.224 E-score.
GCTGATTA gave a binding signal of 0.0269 E-score.
For AGTAATCG, the binding signal was 0.0918 E-score.
GAAATGGC showed a binding signal of -0.16 E-score.
With ATAGTTCG the binding signal was 0.354 E-score.
CACAGAGG was tested, and the binding signal was -0.0801 E-score.
With CTACCTAG the binding signal was 0.243 E-score.
For TATACTAA, the binding signal was 0.382 E-score.
TGATATAA was tested, and the binding signal was 0.309 E-score.
GAGATAGA showed a binding signal of 0.15 E-score.
AGCGGGAG was tested, and the binding signal was -0.145 E-score.
CATACTAC gave a binding signal of 0.284 E-score.
Work on AATAGTCA yielded a binding signal of 0.186 E-score.
CATATTAA gave a binding signal of 0.194 E-score.
ACTATTAC gave a binding signal of 0.4 E-score.
With GACATATA the binding signal was 0.307 E-score.
Work on ATTCATCA yielded a binding signal of 0.0772 E-score.
For ATCTAGTC, the binding signal was 0.287 E-score.
GGAATCGA was tested, and the binding signal was 0.209 E-score.
In the case of AGATTGTG, the binding signal is reported as 0.09 E-score.
In the case of CGCTTTCC, the binding signal is reported as -0.13 E-score.
Sequence AGTTACAA has a binding signal of 0.163 E-score.
AAATATTC was tested, and the binding signal was 0.219 E-score.
ATTACCTG gave a binding signal of 0.0992 E-score.
Work on GAATCGCC yielded a binding signal of 0.00133 E-score.
Sequence CACGAAGC has a binding signal of -0.104 E-score.
ATATACAT showed a binding signal of 0.288 E-score.
Work on AATTTACT yielded a binding signal of 0.416 E-score.
In the case of ATATGGTG, the binding signal is reported as 0.159 E-score.
Work on CCGTCGAA yielded a binding signal of 0.0267 E-score.
For AACTACTG, the binding signal was 0.424 E-score.
Work on GAACTAGC yielded a binding signal of 0.205 E-score.
In the case of ATAGTTTC, the binding signal is reported as 0.292 E-score.
Sequence CACCGGTA has a binding signal of 0.0827 E-score.
ATGCTGAC showed a binding signal of -0.0948 E-score.
Work on ACCTACAT yielded a binding signal of 0.227 E-score.
TATAACGA showed a binding signal of 0.336 E-score.
ATACTGTG gave a binding signal of -0.082 E-score.
For TAACAATA, the binding signal was 0.292 E-score.
For ATTTAGTA, the binding signal was 0.4 E-score.
ATACTATG was tested, and the binding signal was 0.254 E-score.
With AACTACAC the binding signal was 0.33 E-score.
CAAATGTA was tested, and the binding signal was 0.269 E-score.
With CAGAAACG the binding signal was -0.0943 E-score.
Work on ATAACTAG yielded a binding signal of 0.232 E-score.
In the case of ACTTAAGA, the binding signal is reported as -0.12 E-score.
With ATAATACC the binding signal was 0.197 E-score.
AACCTAAA gave a binding signal of 0.0757 E-score.
Work on AAATTGAT yielded a binding signal of 0.0406 E-score.
In the case of GGGGCTAA, the binding signal is reported as -0.0896 E-score.
ACTATATA showed a binding signal of 0.437 E-score.
With AAATCTAA the binding signal was 0.202 E-score.
Sequence AATCTAGA has a binding signal of 0.331 E-score.
AAAAGATA gave a binding signal of 0.137 E-score.
In the case of GACTACCA, the binding signal is reported as 0.141 E-score.
In the case of AATCTAGT, the binding signal is reported as 0.282 E-score.
ATGGTGAA gave a binding signal of 0.0706 E-score.
Sequence GATAGATA has a binding signal of 0.347 E-score.
For GCATAACC, the binding signal was 0.0668 E-score.
With TATAGTAA the binding signal was 0.346 E-score.
For ATTTTATC, the binding signal was 0.328 E-score.
For CTTTGTAC, the binding signal was 0.249 E-score.
In the case of GTAAGATA, the binding signal is reported as 0.229 E-score.
For GGACTTTA, the binding signal was -0.19 E-score.
Sequence CCTAGATC has a binding signal of 0.0939 E-score.
For ATTTTCTC, the binding signal was 0.255 E-score.
CCCTTGAC was tested, and the binding signal was -0.132 E-score.
